What was measured:
Test in all cases: DAPPL (digital affinity profiling via proximity ligation, sequencing); 10 mM Tris-HCl pH 7.5, 50 mM NaCl, 1 mM DTT, 4% glycerol, room temperature, 30 min; GST-TFs on glutathione beads, 16-mer random dsDNA library, 0.1% formaldehyde crosslink after washing; high values mean tight binding
FLI1 = target: T1, FLI1 (Homo sapiens, UniProt Q01543 1-452); conditions: protein: recombinant; tags: N-terminal GST; dsDNA, one strand shown
T1 sequence: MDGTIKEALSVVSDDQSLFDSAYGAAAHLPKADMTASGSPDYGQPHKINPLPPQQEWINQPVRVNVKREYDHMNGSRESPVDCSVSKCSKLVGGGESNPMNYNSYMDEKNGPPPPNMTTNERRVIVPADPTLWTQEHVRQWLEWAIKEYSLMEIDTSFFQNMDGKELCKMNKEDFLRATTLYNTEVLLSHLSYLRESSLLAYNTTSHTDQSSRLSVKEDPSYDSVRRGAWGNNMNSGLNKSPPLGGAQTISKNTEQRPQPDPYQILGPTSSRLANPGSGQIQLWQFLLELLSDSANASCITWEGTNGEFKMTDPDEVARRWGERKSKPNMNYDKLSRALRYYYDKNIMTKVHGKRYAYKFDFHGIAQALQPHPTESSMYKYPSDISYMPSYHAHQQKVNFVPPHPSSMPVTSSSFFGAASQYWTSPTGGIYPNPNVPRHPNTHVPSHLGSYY
Summary of the method: (§1)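 After expression in yeast as GST fusions, human transcription factors were bound to glutathione beads, DNA-barcoded and mixed with a tag-only sample. The pools were incubated with 200 nmole of a 16-mer random double-stranded DNA library in Tris/NaCl/DTT/glycerol buffer (30 min, room temperature), washed and crosslinked with 0.1% formaldehyde. Proximity ligation with BsaI/T4 ligase ran for 1 h at 37 °C, before PCR amplification and sequencing on an Illumina NextSeq500. Binding signal is a hexamer's read frequency for a factor divided by its frequency for the tag-only sample.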

ELK1 = target: T2, ELK1 (Homo sapiens, UniProt P19419 1-428); conditions: protein: recombinant; tags: N-terminal GST; dsDNA, one strand shown
T2 sequence: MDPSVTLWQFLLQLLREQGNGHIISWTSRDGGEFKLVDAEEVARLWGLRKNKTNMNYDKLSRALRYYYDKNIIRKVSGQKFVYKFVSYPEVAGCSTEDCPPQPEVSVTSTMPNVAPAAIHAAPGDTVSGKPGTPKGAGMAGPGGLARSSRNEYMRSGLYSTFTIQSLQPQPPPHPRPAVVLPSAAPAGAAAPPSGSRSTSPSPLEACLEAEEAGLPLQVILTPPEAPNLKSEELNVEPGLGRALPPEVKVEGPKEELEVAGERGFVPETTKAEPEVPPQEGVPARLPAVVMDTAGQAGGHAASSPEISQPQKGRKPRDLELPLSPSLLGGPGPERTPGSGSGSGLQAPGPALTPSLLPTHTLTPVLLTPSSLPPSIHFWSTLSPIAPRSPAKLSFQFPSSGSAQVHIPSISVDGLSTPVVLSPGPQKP
Summary of the method: as §1

GABPA = target: T3, GABPA (Homo sapiens, UniProt Q06546 1-454); conditions: protein: recombinant; tags: N-terminal GST; dsDNA, one strand shown
T3 sequence: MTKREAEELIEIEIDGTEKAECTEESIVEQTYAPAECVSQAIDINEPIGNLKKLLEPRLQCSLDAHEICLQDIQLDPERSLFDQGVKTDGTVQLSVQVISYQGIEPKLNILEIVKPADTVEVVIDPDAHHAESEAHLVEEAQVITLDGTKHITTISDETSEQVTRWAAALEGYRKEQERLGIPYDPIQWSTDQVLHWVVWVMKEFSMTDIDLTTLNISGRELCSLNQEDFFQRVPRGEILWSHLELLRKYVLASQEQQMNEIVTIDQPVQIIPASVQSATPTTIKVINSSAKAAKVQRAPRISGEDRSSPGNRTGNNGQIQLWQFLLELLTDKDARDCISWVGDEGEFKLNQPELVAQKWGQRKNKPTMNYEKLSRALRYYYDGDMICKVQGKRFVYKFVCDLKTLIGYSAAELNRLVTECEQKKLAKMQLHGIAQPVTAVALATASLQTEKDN
Summary of the method: as §1

ERG = target: T4, ERG (Homo sapiens, UniProt P11308 1-479); conditions: protein: recombinant; tags: N-terminal GST; dsDNA, one strand shown
T4 sequence: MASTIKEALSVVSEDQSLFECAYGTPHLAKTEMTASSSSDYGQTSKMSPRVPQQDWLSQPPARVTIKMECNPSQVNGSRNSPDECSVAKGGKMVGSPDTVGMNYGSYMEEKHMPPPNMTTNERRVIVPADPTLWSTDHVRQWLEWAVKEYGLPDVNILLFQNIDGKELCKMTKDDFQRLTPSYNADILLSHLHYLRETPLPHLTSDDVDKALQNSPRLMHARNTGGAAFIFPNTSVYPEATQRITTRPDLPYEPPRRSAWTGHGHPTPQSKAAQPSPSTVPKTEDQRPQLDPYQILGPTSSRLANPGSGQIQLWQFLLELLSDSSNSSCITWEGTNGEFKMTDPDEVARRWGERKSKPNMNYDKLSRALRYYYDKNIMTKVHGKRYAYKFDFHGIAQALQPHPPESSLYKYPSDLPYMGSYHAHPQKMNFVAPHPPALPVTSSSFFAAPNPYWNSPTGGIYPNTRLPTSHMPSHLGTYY
Summary of the method: as §1

ELF1 = ELF1 (Homo sapiens, UniProt P32519 1-619); conditions: protein: recombinant; tags: N-terminal GST; dsDNA, one strand shown
Summary of the method: as §1

EHF = target: T5, EHF (Homo sapiens, UniProt Q9NZC4 1-300); conditions: protein: recombinant; tags: N-terminal GST; dsDNA, one strand shown
T5 sequence: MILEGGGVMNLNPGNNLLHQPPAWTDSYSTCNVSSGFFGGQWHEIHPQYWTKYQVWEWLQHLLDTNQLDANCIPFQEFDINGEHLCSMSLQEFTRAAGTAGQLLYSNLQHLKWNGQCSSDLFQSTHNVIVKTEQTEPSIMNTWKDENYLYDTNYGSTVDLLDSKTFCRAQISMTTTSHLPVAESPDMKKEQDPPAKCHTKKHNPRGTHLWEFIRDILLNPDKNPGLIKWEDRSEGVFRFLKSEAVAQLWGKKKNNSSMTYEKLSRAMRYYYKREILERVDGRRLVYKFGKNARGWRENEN
Summary of the method: as §1

SPI1 = SPI1 (Homo sapiens, UniProt P17947 1-270); conditions: protein: recombinant; tags: N-terminal GST; dsDNA, one strand shown
Summary of the method: as §1

SPIB = SPIB (Homo sapiens, UniProt Q01892 1-262); conditions: protein: recombinant; tags: N-terminal GST; dsDNA, one strand shown
Summary of the method: as §1

ELK3 = target: T6, ELK3 (Homo sapiens, UniProt P41970 1-407); conditions: protein: recombinant; tags: N-terminal GST; dsDNA, one strand shown
T6 sequence: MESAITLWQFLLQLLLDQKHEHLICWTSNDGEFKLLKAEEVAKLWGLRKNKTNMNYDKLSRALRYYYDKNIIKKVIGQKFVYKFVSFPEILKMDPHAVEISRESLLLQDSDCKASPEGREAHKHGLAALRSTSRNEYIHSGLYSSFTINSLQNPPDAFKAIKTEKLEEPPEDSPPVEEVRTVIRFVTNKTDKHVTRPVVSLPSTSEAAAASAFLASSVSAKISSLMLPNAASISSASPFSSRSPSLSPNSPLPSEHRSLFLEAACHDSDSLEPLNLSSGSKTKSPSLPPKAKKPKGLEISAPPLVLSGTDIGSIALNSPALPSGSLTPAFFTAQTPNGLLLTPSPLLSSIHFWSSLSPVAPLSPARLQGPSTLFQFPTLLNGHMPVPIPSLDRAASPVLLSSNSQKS
Summary of the method: as §1

FEV = target: T7, FEV (Homo sapiens, UniProt Q99581 1-238); conditions: protein: recombinant; tags: N-terminal GST; dsDNA, one strand shown
T7 sequence: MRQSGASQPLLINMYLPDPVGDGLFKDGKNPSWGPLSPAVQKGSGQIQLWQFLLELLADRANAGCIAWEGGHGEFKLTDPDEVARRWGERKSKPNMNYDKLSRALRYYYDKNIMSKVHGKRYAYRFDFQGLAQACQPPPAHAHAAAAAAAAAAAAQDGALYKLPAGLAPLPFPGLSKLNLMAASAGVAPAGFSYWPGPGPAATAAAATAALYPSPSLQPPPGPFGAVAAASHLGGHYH
Summary of the method: as §1

ETV5 = ETV5 (Homo sapiens, UniProt P41161 1-510); conditions: protein: recombinant; tags: N-terminal GST; dsDNA, one strand shown
Summary of the method: as §1

HSF1 = HSF1 (Homo sapiens, UniProt Q00613 1-529); conditions: protein: recombinant; tags: N-terminal GST; chain copies: 3; dsDNA, one strand shown
Summary of the method: as §1

SPIC = target: T8, SPIC (Homo sapiens, UniProt Q8N5J4 1-248); conditions: protein: recombinant; tags: N-terminal GST; dsDNA, one strand shown
T8 sequence: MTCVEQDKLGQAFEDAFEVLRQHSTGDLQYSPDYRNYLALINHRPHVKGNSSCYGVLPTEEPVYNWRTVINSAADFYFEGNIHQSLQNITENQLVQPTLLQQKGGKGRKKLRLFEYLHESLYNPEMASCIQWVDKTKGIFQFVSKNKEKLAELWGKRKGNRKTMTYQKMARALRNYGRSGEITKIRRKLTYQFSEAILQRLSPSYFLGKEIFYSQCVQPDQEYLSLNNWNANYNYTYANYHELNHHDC
Summary of the method: as §1

ELF4 = ELF4 (Homo sapiens, UniProt Q99607 1-663); conditions: protein: recombinant; tags: N-terminal GST; dsDNA, one strand shown
Summary of the method: as §1

ELK4 = target: T9, ELK4 (Homo sapiens, UniProt P28324-2 1-405); conditions: protein: recombinant; tags: N-terminal GST; dsDNA, one strand shown
T9 sequence: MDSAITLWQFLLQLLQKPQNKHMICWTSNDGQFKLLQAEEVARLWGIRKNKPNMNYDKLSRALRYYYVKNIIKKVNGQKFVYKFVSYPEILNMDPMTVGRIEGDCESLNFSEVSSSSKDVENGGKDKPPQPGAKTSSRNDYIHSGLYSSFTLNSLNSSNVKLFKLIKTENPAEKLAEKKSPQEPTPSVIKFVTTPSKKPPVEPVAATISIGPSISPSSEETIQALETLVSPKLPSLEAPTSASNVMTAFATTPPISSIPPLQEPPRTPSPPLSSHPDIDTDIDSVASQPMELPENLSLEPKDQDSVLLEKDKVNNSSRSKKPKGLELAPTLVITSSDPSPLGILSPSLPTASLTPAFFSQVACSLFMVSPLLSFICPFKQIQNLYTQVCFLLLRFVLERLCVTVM
Summary of the method: as §1

ETV2 = target: T10, ETV2 (Homo sapiens, UniProt O00321 1-342); conditions: protein: recombinant; tags: N-terminal GST; dsDNA, one strand shown
T10 sequence: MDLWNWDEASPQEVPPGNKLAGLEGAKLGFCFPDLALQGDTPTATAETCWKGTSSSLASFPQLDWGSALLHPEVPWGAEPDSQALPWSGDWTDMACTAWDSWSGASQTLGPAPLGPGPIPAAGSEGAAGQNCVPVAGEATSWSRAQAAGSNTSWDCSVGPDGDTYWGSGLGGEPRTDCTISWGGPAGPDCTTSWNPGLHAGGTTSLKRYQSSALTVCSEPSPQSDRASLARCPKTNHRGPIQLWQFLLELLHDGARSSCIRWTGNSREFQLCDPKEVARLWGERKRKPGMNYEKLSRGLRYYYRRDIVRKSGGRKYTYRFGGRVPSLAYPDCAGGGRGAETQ
Summary of the method: as §1

ELF3 = target: T11, ELF3 (Homo sapiens, UniProt P78545 1-371); conditions: protein: recombinant; tags: N-terminal GST; dsDNA, one strand shown
T11 sequence: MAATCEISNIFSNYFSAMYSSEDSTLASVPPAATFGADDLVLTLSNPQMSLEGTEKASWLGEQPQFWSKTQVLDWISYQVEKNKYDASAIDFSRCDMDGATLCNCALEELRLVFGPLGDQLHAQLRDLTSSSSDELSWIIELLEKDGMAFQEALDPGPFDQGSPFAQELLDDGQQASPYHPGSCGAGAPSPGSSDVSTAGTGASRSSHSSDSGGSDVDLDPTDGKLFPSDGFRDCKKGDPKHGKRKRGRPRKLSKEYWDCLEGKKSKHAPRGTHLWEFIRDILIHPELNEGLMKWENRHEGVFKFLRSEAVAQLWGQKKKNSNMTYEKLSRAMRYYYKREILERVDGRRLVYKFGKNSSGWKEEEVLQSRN
Summary of the method: as §1

ETV1 = ETV1 (Homo sapiens, UniProt P50549 1-477); conditions: protein: recombinant; tags: N-terminal GST; dsDNA, one strand shown
Summary of the method: as §1

Chain of ELF4 (Q99607 whole entry): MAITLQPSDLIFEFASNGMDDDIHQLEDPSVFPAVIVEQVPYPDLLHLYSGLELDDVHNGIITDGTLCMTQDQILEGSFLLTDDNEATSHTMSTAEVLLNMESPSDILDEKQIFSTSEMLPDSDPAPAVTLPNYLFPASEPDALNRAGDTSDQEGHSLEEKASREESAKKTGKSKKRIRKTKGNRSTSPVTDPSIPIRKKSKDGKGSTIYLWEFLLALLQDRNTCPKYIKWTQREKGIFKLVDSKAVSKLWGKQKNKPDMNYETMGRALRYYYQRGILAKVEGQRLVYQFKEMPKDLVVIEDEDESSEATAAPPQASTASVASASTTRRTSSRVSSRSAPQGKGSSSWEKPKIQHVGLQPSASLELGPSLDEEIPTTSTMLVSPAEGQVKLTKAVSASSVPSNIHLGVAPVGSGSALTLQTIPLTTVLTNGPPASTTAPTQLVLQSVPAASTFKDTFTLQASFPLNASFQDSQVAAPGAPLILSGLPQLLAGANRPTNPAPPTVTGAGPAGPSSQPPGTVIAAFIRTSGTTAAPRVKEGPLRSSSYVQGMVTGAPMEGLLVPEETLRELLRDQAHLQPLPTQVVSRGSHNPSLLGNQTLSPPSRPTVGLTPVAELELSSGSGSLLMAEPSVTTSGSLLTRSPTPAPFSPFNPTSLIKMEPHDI
Chain of ELF1 (P32519 whole entry): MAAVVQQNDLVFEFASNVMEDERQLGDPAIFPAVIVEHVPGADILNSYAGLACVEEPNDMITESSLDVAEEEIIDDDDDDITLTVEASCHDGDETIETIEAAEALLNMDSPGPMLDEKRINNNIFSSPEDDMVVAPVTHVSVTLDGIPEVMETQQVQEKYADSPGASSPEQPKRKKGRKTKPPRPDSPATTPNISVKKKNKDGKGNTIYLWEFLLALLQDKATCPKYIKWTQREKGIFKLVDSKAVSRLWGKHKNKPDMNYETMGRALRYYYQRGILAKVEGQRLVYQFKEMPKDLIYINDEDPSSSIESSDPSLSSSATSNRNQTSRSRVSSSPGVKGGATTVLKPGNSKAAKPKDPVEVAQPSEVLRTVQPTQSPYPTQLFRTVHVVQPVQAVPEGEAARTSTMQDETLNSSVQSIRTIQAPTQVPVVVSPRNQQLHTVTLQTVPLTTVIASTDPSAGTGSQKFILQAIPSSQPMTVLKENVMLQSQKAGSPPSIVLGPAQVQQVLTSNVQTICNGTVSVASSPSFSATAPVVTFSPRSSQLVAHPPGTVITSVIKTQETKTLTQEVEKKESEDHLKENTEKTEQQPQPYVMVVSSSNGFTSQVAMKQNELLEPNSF
Chain of ETV1 (P50549 whole entry): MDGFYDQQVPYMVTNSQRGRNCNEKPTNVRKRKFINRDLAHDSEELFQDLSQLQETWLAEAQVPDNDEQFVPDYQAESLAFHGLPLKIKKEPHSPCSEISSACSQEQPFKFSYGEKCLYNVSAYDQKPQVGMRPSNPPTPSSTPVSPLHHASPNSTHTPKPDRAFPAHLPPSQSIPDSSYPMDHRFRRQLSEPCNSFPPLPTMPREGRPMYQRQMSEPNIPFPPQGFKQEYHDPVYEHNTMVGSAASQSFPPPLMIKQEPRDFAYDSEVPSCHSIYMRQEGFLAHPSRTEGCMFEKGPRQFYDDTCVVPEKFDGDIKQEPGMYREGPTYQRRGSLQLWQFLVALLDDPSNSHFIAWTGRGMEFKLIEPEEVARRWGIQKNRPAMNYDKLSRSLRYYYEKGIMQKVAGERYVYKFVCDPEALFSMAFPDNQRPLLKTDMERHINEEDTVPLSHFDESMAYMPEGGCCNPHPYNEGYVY
Chain of ETV5 (P41161 whole entry): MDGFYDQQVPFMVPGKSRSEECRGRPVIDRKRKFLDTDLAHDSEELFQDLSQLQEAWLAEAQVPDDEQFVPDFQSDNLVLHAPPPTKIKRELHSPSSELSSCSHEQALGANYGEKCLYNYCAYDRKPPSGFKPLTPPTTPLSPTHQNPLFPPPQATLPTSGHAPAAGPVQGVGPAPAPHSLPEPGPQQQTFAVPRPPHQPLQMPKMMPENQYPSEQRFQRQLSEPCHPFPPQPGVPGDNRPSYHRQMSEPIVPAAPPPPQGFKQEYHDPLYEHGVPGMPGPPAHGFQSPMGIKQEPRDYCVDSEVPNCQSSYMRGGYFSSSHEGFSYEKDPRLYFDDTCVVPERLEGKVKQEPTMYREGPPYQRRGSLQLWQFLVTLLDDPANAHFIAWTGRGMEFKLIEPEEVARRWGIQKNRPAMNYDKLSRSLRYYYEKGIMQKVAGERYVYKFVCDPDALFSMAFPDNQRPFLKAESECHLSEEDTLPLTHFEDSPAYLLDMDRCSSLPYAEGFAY
Chain of HSF1 (Q00613 whole entry): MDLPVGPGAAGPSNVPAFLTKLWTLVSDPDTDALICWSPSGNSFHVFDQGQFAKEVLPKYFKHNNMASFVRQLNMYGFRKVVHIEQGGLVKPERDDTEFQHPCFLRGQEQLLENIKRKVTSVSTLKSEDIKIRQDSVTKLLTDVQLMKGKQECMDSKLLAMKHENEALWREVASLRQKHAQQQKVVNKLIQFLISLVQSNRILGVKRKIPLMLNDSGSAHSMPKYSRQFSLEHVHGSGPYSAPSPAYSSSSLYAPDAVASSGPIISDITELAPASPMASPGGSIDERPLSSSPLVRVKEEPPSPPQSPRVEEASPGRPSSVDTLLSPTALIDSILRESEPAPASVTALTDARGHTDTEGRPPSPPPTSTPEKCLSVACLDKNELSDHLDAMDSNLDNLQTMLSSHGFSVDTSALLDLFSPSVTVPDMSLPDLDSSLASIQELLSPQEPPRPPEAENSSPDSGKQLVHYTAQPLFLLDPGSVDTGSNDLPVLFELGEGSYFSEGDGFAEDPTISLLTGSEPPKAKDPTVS
Chain of SPIB (Q01892 whole entry): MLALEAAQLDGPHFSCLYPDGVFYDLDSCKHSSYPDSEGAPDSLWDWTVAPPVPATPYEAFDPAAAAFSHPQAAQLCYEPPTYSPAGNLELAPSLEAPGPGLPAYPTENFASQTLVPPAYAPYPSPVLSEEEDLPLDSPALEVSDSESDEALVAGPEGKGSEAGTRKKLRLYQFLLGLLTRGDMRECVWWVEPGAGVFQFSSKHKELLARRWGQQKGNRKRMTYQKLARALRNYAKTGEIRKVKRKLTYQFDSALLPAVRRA

Sequence: GAACCC
- binding signal (FLI1): 1.12 fold enrichment (6-mer frequency, TF over GST control)
- binding signal (ELK1): 1.19 fold enrichment (6-mer frequency, TF over GST control)
- binding signal (GABPA): 1.16 fold enrichment (6-mer frequency, TF over GST control)
- binding signal (ERG): 1.18 fold enrichment (6-mer frequency, TF over GST control)
- binding signal (ELF1): 1.14 fold enrichment (6-mer frequency, TF over GST control)
- binding signal (EHF): 1.13 fold enrichment (6-mer frequency, TF over GST control)
- binding signal (SPI1): 1.16 fold enrichment (6-mer frequency, TF over GST control)
- binding signal (SPIB): 1.06 fold enrichment (6-mer frequency, TF over GST control)
- binding signal (ELK3): 1.19 fold enrichment (6-mer frequency, TF over GST control)
- binding signal (FEV): 1.17 fold enrichment (6-mer frequency, TF over GST control)
- binding signal (ETV5): 1.2 fold enrichment (6-mer frequency, TF over GST control)
- binding signal (HSF1): 1.03 fold enrichment (6-mer frequency, TF over GST control)
- binding signal (SPIC): 1.29 fold enrichment (6-mer frequency, TF over GST control)
- binding signal (ELF4): 1.22 fold enrichment (6-mer frequency, TF over GST control)
- binding signal (ELK4): 1.2 fold enrichment (6-mer frequency, TF over GST control)
- binding signal (ETV2): 1 fold enrichment (6-mer frequency, TF over GST control)
- binding signal (ELF3): 1.05 fold enrichment (6-mer frequency, TF over GST control)
- binding signal (ETV1): 1.19 fold enrichment (6-mer frequency, TF over GST control)
